# In PubChem BioAssay AID624417 (National Center for Advancing Translational Sciences (NCATS), 2012):
# Among all 410,000 compounds or so, about 6,400 (1.6%) were called active. Another 20% or so got no clear call; they are omitted. For the sample, actives were picked, then their nearest neighbours and some compounds at random. Unmarked numbers belong to inactive results. The call rests on the fitted dose curve; in most records, active means well fitted inhibition curve with a large enough effect; inconclusive means small, poorly fitted or top-dose-only effect; inactive means no such curve, though single readings can be large or run the other way.
# Biological target: Glucagon-like peptide 1 receptor (Homo sapiens) (UniProt P43220)
# Assay: qHTS of GLP-1 Receptor Inverse Agonists (Inhibition Mode); further: nearly all actives have a fitted effect of over 55% in size
# Settings: HEK293 GLP-1R CRE-luciferase, luminescence, 24 h, GLP-1R form is constitutively active; series mostly up to 38.3 µM; activity change, negative = inhibition: at the top concentration
# Summary of the method: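 Cells are plated, allowed 12 hours at 37 deg C, then treated with compounds for 24 hr before luciferase detection reagent is added and luminescence is read after 12 min at room temperature. The HEK293 line carries constitutively active GLP-1R with a cAMP-responsive reporter.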
# On the % scale 0 is the no-effect control and ±100 the full control effect; potency means the concentration at half of the fitted maximal effect.
# Sequence of Glucagon-like peptide 1 receptor (Homo sapiens) (P43220 whole entry, looked up): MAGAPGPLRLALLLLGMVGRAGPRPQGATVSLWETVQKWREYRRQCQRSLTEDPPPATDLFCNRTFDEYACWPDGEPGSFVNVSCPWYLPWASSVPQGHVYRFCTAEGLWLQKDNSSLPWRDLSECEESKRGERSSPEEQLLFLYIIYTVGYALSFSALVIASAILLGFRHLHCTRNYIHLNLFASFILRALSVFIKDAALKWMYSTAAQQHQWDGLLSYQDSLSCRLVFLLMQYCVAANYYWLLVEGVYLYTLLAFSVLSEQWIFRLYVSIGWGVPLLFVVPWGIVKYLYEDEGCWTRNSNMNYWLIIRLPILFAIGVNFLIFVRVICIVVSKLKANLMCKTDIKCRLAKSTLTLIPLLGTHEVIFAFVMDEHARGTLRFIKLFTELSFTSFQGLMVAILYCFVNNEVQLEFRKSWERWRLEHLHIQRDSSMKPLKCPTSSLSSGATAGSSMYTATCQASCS
SMILES,"activity change, negative = inhibition",Potency
CC(C)[C@H](NC(=O)c1ccccc1F)C(=O)Nc1cccc(S(=O)(=O)N2CCOCC2)c1,-8.55%,–
COc1ccc(CSc2nc(N3CCOCC3)c3c(c2C#N)CC(C)(C)OC3)cc1,-7.76%,–
OCCN1CCN(c2nnc(-c3ccccc3)c3ccccc23)CC1,-8.64%,–
CN1c2ccc(C=O)c3c(C=O)ccc(c23)N(C)C1(C)C,–,12.6 µM (active)
CCOc1nc(NCCN2CCOCC2)nc(Nc2ccc(C)cc2)n1,9%,–
Cc1cccc(-c2nc(Nc3ccc(O)cc3)c3ccccc3n2)c1,–,2.82 µM (active)
COc1ccc(NC(=O)N(C)C[C@@H]2OCc3cn(nn3)CCCC(=O)N([C@H](C)CO)C[C@H]2C)c(OC)c1,-5.31%,–
O=C(Nc1cccc2ccccc12)N1CCN(Cc2ccc3c(c2)OCO3)CC1,-8.77%,–
CCCCCCSc1ccc([C@@H]2[C@H]3C(=O)N(CC)C(=O)[C@H]3[C@]3(C(=O)OC)CCCCN23)cc1,-8.07%,–
Cc1ccc([C@H]2C[C@H](O)[C@@H](n3cc(COC(=O)c4ccccc4)nn3)CN2CC2CCCCC2)cc1,1.35%,–
CCCC(=O)N1CCC1(C)C(=O)Nc1ccc(-n2cncn2)cc1 (stereo not drawn),14.1%,–
O=C1CCC(CCC(=O)N2CCCC(C(=O)c3ccc(Cl)cc3)C2)=NN1 (stereo not drawn),16%,–
Cc1ccc(Cn2cc(CN3CC(N4CCN(C)CC4)CS3(=O)=O)nn2)cc1 (stereo not drawn),23.4%,–
O=S(=O)(c1ccccc1)N1CCc2ccccc21,-1.14%,–
Cc1cccc(C)c1NC(=O)C(c1cccc2ccccc12)n1c(=O)c(-c2ccco2)nc2ccccc21 (stereo not drawn),-9.33%,–
COc1ccc(N2C(=O)C(Cc3ccccc3)NC2=S)cc1 (stereo not drawn),22.3%,–
Cc1c(C)n(Cc2ccc(Cl)cc2)c2ccc(C(=O)NCCc3ccc(S(N)(=O)=O)cc3)cc12,-12.1%,–
CN(Cc1ccccc1F)C(=O)C(Cc1ccccc1)NC(=O)c1ccccc1 (stereo not drawn),–,11.2 µM (active)
Clc1nc(NC2CCCC2)nc(N2CCOCC2)n1,30.6%,–
Cc1csc(=O)n1CCC(=O)OCC(=O)Nc1ccc(N2CCOCC2)cc1,1.06%,–
CC(C)CC1C(=O)N(Cc2cn(CC3CCCCC3)nn2)CCS(=O)(=O)N1Cc1ccc(-c2ccc(Cl)cc2)cc1 (stereo not drawn),-7.5%,–
CC(=O)NC(c1ccccc1)c1nc(-c2ccccc2C)cs1 (stereo not drawn),19.8%,–
CC1(C(=O)NCc2ccccc2)CSCC(=O)N1CCCn1ccnc1 (stereo not drawn),0.0455%,–
C[C@@H]1CN([C@H](C)CO)C(=O)CCCn2cc(nn2)CO[C@H]1CN(C)S(=O)(=O)c1ccc(Oc2ccccc2)nc1,3.37%,–
COc1ccc(C(=O)NCC2CCCO2)cc1S(=O)(=O)NCc1ccc(Cl)cc1 (stereo not drawn),-4.08%,–

SMILES,"activity change, negative = inhibition",Potency
CN1OC[C@@H]2CN(S(=O)(=O)c3cccc(C(F)(F)F)c3)[C@H](c3ccc(-c4cc5ccccc5o4)cc3)C[C@@H]21,-27.7%,–
CC12c3ccccc3C(c3ccccc31)C1C(=O)N(Cc3cccnc3)C(=O)C12 (stereo not drawn),–,8.91 µM (active)
O=C1C[C@@H]2c3c(cccc3CN1Cc1ccccc1)C[C@@H](O)[C@H]2O,26.3%,–
CCN(CC)C(=O)C(C)N1c2cccc3cccc(c23)S1(=O)=O (stereo not drawn),-23.4%,–
O=C(NCc1ccc(Cl)cc1)NCc1ccc(Cl)cc1,-0.855% [at 7.66 µM],–
Cc1cc(C)n2c(NCc3ccccc3)c(CC(C)C)nc2n1,17.8%,–
COc1ccccc1-c1sc2ccccc2c1-c1ccc(Br)nc1,–,10 µM (active)
CC(Nc1nc(N2CCN(CCO)CC2)nc2ccccc12)c1ccccc1 (stereo not drawn),–,4.47 µM (active)
Cc1oc2c(F)c(F)c(F)c(F)c2c1S(=O)(=O)Nc1cccc(C(F)(F)F)c1,–,3.98 µM (active)
CC1=NN(C(=O)c2ccc(Br)cc2)C(O)(c2ccccc2)C1 (stereo not drawn),–,1.12 µM (active)
Cc1ccc(C(=O)NNC(=O)CSc2nnc3ccccn23)cc1,-23.9%,–
Oc1ccccc1-c1nc2ccc(Cl)cn2c1Nc1ccc2c(c1)OCCO2,4.4%,–
O=C(Cc1cccs1)N/N=C/c1ccc(OCc2ccccc2)cc1,-1.37%,–
COc1ccc(-c2nc3ccccc3n2CCC(C)C)cc1OC,–,8.91 µM (active)
CCc1nc2c(OCc3ccc(F)c(F)c3)cccn2c1N(C)C(=O)c1ccco1,-6.92%,–
CCN1C(=O)[C@@H]2[C@@H]3CN(S(=O)(=O)c4ccccc4C)[C@@H](c4ccc(Cl)cc4)[C@@H]3C(=O)C[C@@H]2C1=O,-3.42%,–
Cc1ccc2c(c1)C1CN(C)CCC1N2S(=O)(=O)c1ccc(Oc2ccc([N+](=O)[O-])cc2)cc1 (stereo not drawn),–,11.2 µM (active)
CCOC(=O)N1CCN(C(=O)c2nn(-c3ccc(C)cc3)c(=O)c3c2c2ccccc2n3C)CC1,-23.3%,–
C[C@H]1CN([C@@H](C)CO)C(=O)c2cc(-c3ccccc3F)cnc2O[C@H]1CN(C)C(=O)C1CCOCC1,-13.6%,–
Cc1cc(Cl)ccc1OCCCC(=O)Nc1cccc(-n2cnnn2)c1,–,10 µM (active)
CN1CCN(S(=O)(=O)c2ccc(N3CCN(c4ccccc4O)CC3)c([N+](=O)[O-])c2)CC1,–,10 µM (active)
COc1ccc(OC)c(C(=O)NC2CCCc3c2cnn3-c2cc(C)cc(C)c2)c1 (stereo not drawn),–,10 µM (active)
CCOC(=O)N/N=C/c1cn(Cc2ccccc2Cl)c2ccccc12,–,7.94 µM (active)
CCNC(=O)CCc1nc(-c2ccc(C(C)(C)C)cc2)no1,–,7.94 µM (active)
CCOc1ccc(NS(=O)(=O)c2ccc(C(=O)NCC3CCCO3)cc2)cc1 (stereo not drawn),12%,–

SMILES,"activity change, negative = inhibition",Potency
O=S1(=O)CC(N2CCN(CCO)CC2)CN1Cc1cn(Cc2cccc(Cl)c2)nn1 (stereo not drawn),13.8%,–
CC(C)(C)c1nc2ccccc2c(=O)n1N1C(=O)c2ccccc2C1=O,–,10 µM (active)
CNC(=O)C[C@H]1C(=O)N(Cc2ccccc2)C[C@@H]1CSC,3.07%,–
CC1CCc2c(nc3ncnn3c2Nc2ccc(OC(F)(F)F)cc2)C1 (stereo not drawn),–,11.2 µM (active)
CC(=O)NN=C(C)c1ccc(NC(=O)C2CC2)cc1,-13.4%,–
Cc1ccn(CC(=O)NC2CCCN(Cc3ccccc3F)C2)n1 (stereo not drawn),-2.79%,–
COc1ccc(NC(=S)N2CCC(NC(=O)c3cccc(F)c3)CC2)cc1,10.9%,–
O=c1cc(CN2CCN(c3cccc(Cl)c3)CC2)c2cc3c(cc2o1)CCCC3,0%,–
CN1C[C@@H](CO)O[C@@H](n2cnc3c(N4CCN(CCO)CC4)ncnc32)C1,-6.73%,–
Cc1cccc(C)c1OCC(O)CN1CCCCC1 (stereo not drawn),-1.02%,–
Cc1cccc(C)c1-n1nnnc1C(CCc1ccccc1)N1CCN(C/C=C/c2ccccc2)CC1 (stereo not drawn),18.7%,–
O=C(NNc1ccccc1Cl)C(O)(c1cccc(C(F)(F)F)c1)c1cccc(C(F)(F)F)c1,–,3.98 µM (active)
CC(=O)c1ccc(S(=O)(=O)Nc2ccc(C(=O)NCC(c3ccccc3)N(C)C)cc2)cc1 (stereo not drawn),7.27%,–
OC[C@@H]1CN(Cc2ccc(-c3ccccc3)cc2)C[C@H](n2cnc3c(NC4CCCC4)ncnc32)O1,–,8.91 µM (active)
Oc1ccc(/C=N/Nc2ccc(C(F)(F)F)cn2)cc1O,20.3%,–
O=C(CCNS(=O)(=O)c1ccc(Br)cc1)NCC1CCCO1 (stereo not drawn),0.853%,–
c1cc(-c2ccc3[nH]ccc3c2)n2ccnc2c1,13.9%,–
COc1ccc(CNC(=O)COC(=O)c2c(C)nn(-c3ccccc3)c2C)cc1OC,-0.123%,–
CCOC(=O)C1CCCN(C(=O)c2cc(-c3cccs3)oc2C)CC1 (stereo not drawn),-20.4%,–
O=C1OCCOC2CCCc3oc(-c4ccccc4)c1c32 (stereo not drawn),8.65%,–
Cc1cccc(NS(=O)(=O)c2ccc(C)c(C(=O)NCc3cccnc3)c2)c1,-16.4%,–
CCCS(=O)(=O)N1CCC(CCOc2ccccc2)(C(=O)OCC)CC1,-4.3%,–
Cc1cc2ncn(CCCCOc3ccccc3)c2cc1C,–,10 µM (active)
CS(=O)(=O)N(CC(=O)N1CCc2ccccc2C1)c1ccc(Br)cc1,-28.2%,–
CCc1nc2c(OCCOc3ccccc3)cccn2c1N(C)C(=O)c1ccc(OC)cc1,10.8%,–

SMILES,"activity change, negative = inhibition",Potency
COc1ccc(C(O)c2nc(-c3ccc4c(c3)OCO4)cs2)cc1 (stereo not drawn),–,inactive
O=C(NCc1nnnn1-c1ccc(Cl)cc1)c1ccc([N+](=O)[O-])o1,12.3%,–
CCOc1ccc(/C=N/NC(N)=S)cc1,-13.1%,–
CC1(Oc2cccc(F)c2)CCN(Cc2ccccc2OC(F)F)C1 (stereo not drawn),-4.31%,–
CSc1ccc(CCNC(=O)C2CCN(c3nnc(-n4cccc4)s3)CC2)cc1,-22.2%,–
O=C(CC[C@H]1O[C@@H](n2ccc(=O)[nH]c2=O)[C@H](O)[C@@H]1O)N[C@H](Cc1ccccc1)C(=O)NCc1ccco1,12.8%,–
Fc1ccc(-c2ccc(CNCc3ccccn3)o2)cc1Cl,-18.3%,–
CC1(C(=O)NS(=O)(=O)c2ccccc2Cl)CCN1C(=O)c1cccc(F)c1 (stereo not drawn),5.93%,–
CCN(CC)c1ncnc2c1ncn2[C@H]1CN(Cc2cccs2)C[C@@H](CO)O1,38.5%,–
Cc1ccc(-c2cn3cc(C)ccc3n2)cc1,-14.4% [at 0.307 µM],–
CCCCN1C(=O)C(CC(=O)NCc2cccs2)CC(C(=O)N2CCCCCC2)=C1C (stereo not drawn),32.5%,–
Cc1nc2nc3c(cn2n1)C(=O)CC(c1ccccc1)C3 (stereo not drawn),-0.051%,–
COc1ccccc1N(C)S(=O)(=O)c1ccc(C(=O)N2CCC(C(N)=O)CC2)cc1,0.999%,–
COc1ccc(CNC2CCCCC2)cc1,9.28%,–
NCCCCC(C(=O)O)N(C(=O)OCc1ccccc1)C(=O)OCc1ccccc1 (stereo not drawn),28.4%,–
CC1CN(Cc2ccccc2)C(=S)NC1=O (stereo not drawn),0.404%,–
COc1ccccc1N1CCN(S(=O)(=O)CCNC(=O)COc2ccc(F)cc2)CC1,-20.4%,–
COc1ccc(C(=O)NC(=S)Nc2ccccc2N2CCN(S(C)(=O)=O)CC2)cc1OC,19.1%,–
Clc1ccc(-c2cc(-c3ccccn3)on2)c(Cl)c1,–,5.62 µM (active)
COc1ccc(NS(=O)(=O)c2cccc(C(=O)NCCc3ccc(S(N)(=O)=O)cc3)c2)cc1,8.26%,–
O=C(CSc1ccc(Cl)cc1)NC1CC1,2.92%,–
Cc1noc(C)c1S(=O)(=O)N(C)C[C@H]1OCCCC[C@@H](C)Oc2ccc(NC(=O)CCCN(C)C)cc2C(=O)N([C@H](C)CO)C[C@@H]1C,–,inactive
COc1ccc([C@H]2N[C@]3(CCCN(CC4CCCCC4)C3=O)[C@H]3C(=O)N(C)C(=O)[C@@H]23)cc1,-0.512%,–
